Results: PubChem BioAssay (NCI)
Compounds without any hit were thinned out: in the full panel of roughly 83,000, 20% have a hit.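 How to read the values: 0–100, growth inhibition (40 = 60% inhibited); 0, no net growth; -100 to 0, cell death (-40 = 40% of starting cells died; -100 = all dead).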 Values without a mark were called inactive. Calls of active or inactive are those of the source. Rule for the calls: active = growth percent below 10; inactive = the rest.

These compounds were tested on MDA-MB-468 breast (assay: NCI-60 one-dose screen, 48 h (100 = growth as untreated, 0 = no growth, -100 = all killed)). Conditions: 10 µM unless noted.

| SMILES | growth |
| --- | --- |
| CC[C@H](CC[C@@H](C)[C@H]1CC[C@H]2[C@@H]3/C(=C/c4cccnc4)C(=O)C4=CC(=O)CC[C@]4(C)[C@H]3CC[C@]12C)C(C)C | 97% |
| Fc1ccc2nc3c(cc2c1)CSc1nnc(-c2ccc[nH]c2=S)n1N3 | 105% |
| CC(=O)O[C@@H]1[C@@H](OC(C)=O)[C@H](OC(C)=O)CO[C@H]1Nc1cccc2ccccc12 | 104% |
| NC(=S)NNC1CCCCC1 | 99% |
| CCN(CC)CCNc1ccc([N+](=O)[O-])c2sc3ccccc3c(=O)c12 | 1.4% (active) |
| c1ccc2[nH]c(SSc3nc4ncncc4[nH]3)nc2c1 | 11.3% |
| COc1cc(/C=C/c2cc(/C=C/c3ccc(O)c(OC)c3)n(-c3ccccc3)n2)ccc1O | -31.9% (active) |
| O=C(Nc1ccc(F)c(Cl)c1)Nc1ccc(Cl)c(Cl)c1 | 9.54% (active) |
| C=C1CC[C@H]2[C@@](C)(CCC3OC(c4ccc(OCc5cn(C6CC(OC(C)=O)C(OC(C)=O)C(COC(C)=O)O6)nn5)cc4)OC[C@]32C)[C@@H]1/C=C/C1=CCOC1=O (stereo partly specified) | 47.3% |
| O=C(Nc1cccc(F)c1)c1cc(=O)[nH]c2cc(Br)ccc12 | 55.3% |
| Cc1nc2sc(C(=O)Nc3cccc(Br)c3)c(N)c2cc1C(=O)c1ccc(C(F)(F)F)cc1 | 90.6% |
| CC(C)=CCNc1ncnc2c1ncn2C1OC(COP(=O)(O)O)C(O)C1O (stereo unspecified) | 23.3% |
| N#Cc1ccc(C2C3=C(CCCC3=O)OC3=C2C(=O)c2ccccc2C3=O)cc1 (stereo unspecified) | -16.1% (active) |
| COc1ccc2c(c1OC)O/C(=C\c1ncc([N+](=O)[O-])n1C)C2=O | 69.9% |
| Cc1ccc(NC(=O)c2ccc(Nc3ncnc4c3cnn4-c3cccc(F)c3)cc2)cc1 | 96.6% |
| O=C(CCc1nc(-c2cccc(Cl)c2)no1)Nc1ccccn1 | 83.1% |
| CC(C)(Sc1cc(C(C)(C)C)c(O)c(C(C)(C)C)c1)Sc1cc(C(C)(C)C)c(OC(=O)CCC(=O)O)c(C(C)(C)C)c1 | 47.4% |
| CCN1CCN(Cc2ccc(-c3cc4c(N[C@H](C)c5ccccc5)ncnc4[nH]3)cc2)CC1 | -38.9% (active) |

| SMILES | growth |
| --- | --- |
| CCCCN1CCN(c2ccc3nc(-c4ccc5nc(-c6ccc(OCC)cc6)[nH]c5c4)[nH]c3c2)CC1 | 67.3% |
| O=S(=O)(NCCCNc1nccc(-c2c(-c3ccc(F)c(O)c3)nc3sccn23)n1)c1ccc(Cl)cc1 | 82.8% |
| Nc1c(C(=O)Nc2cccc(Br)c2)sc2nc3c(cc12)C(=O)CCC3 | 32.1% |
| CN(C)CCOc1ccc2c(c1)C(=O)/C(=C\c1ncc([N+](=O)[O-])n1C)C2 | -78.5% (active) |
| CCOC(=O)C1=C(C)n2nc(CC#N)c(C#N)c2NC1c1ccc(CC)cc1 (stereo unspecified) | 114% |
| C#CCOC(=O)[C@@H]1CCCN1CC#C | 75.4% |
| C/C(=C(/c1ccccc1)c1ccc(OCC(O)CN2CCOCC2)cc1)c1ccccc1 (stereo unspecified) | 85.1% |
| Cc1cc2c(cc1C)Nc1sc(NC(=O)CN3CCN(C)CC3)nc1C(=O)N2 | 105% |
| O=C1c2cccc3c(-c4ccc(-c5nc6c7ccccc7c7ccccc7c6[nH]5)cc4)ccc(c23)C(=O)N1CCN1CCNCC1 | 81.5% |
| N=C(N)c1ccc(-c2ccc(-c3ccc(Cl)cc3)s2)nc1 | -56.4% (active) |
| COc1cccc(-c2nc3sccn3c2-c2ccnc(NCCCNS(=O)(=O)c3ccc(F)cc3)n2)c1 | 47.9% |
| COc1ccc(Cn2cc3c(c2)-c2oncc2CC3)cc1OC | -7.7% (active) |
| CS(=O)(=O)OCCN(CCOS(C)(=O)=O)c1ccc(/C=N/Nc2ccc([N+](=O)[O-])cc2[N+](=O)[O-])cc1 | 87.9% |
| OCCN1CCN(CCCN2c3ccccc3Sc3ccc(C(F)(F)F)cc32)CC1 | -47.1% (active) |
| CC1(C)C(=O)/C(=C\c2cccnc2)C[C@]2(C)[C@H]3CC[C@@H]4[C@@H](C(=O)/C=C/c5ccncc5)CC[C@@]4(C)[C@]3(C)CC[C@@H]12 | -5.14% (active) |
| O=C(O)c1cn(C2CC2)c2cc(N3CCN(C(=O)N(c4ccccc4)c4nc(-c5ccccc5)cs4)CC3)c(F)cc2c1=O | -0.856% (active) |
| COc1ccc(COC(=O)CC(C)C)cc1 | 102% |
| Cc1c(C(=O)O[C@H]2[C@@H]3[C@H](C)CC[C@H]3[C@]3(C)O[C@@]2(C2CCCCC2)C[C@H]3OC(=O)CO)ccc2ccccc12 | 22.5% |
